CF NFkB block – inhibitors of cystic fibrosis induced NF-kB. KKLEB NF-kB-GFP reporter, PAF-induced, GFP fluorescence overnight. inhibition, % at 5 µM. hit rate 0.86% among 360,000. AID 588850;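 active = at least 50% inhibition at 5 µM, scaled per plate between neutral and stimulator controls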;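 also: PAF is a Pseudomonas aeruginosa culture filtrate used as stimulus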
Peg3 prom inh – Peg3 promoter activity inhibition; HeLa PEG-Prom luciferase reporter, luminescence, overnight; inhibition, % at 20 µM; hit rate 1.7% among 360,000;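 active = inhibition of at least 50% at 20 µM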
KKLEB tox – reduces viability of KKLEB cystic fibrosis airway cells | AID 602141 | activity change (cytotoxicity), % at 5 µM | hit rate 0.36% among 360,000 | KKLEB CF airway cells viability, ATPlite luminescence, overnight; stronger effect = lower value; cells stimulated with P. aeruginosa culture filtrate;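 active = corrected activity change at or below -50% at 5 µM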
TWEAK-Fn14 inh – blocks TWEAK-Fn14 interaction in a reporter cell assay; hit rate 2% among 360,000; inhibition, % at 10 µM; TWEAK-stimulated Fn14 reporter cells, luciferase luminescence, 8 h; in the data active = inhibition above about 50%
HIF-2a block – blocks HIF-2a reporter activity | hit rate 0.72% among 360,000 | inhibition, % at 18.8 µM | 786-0 RCC cells HIF-2a reporter, luciferase luminescence, overnight;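 active = inhibition of the luminescence signal of 40% or more relative to plate controls, in a single-dose primary screen at 18.75 µM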
TROY NFkB inh – inhibitors of TROY-dependent NF-kB signaling; Q293 LMP1-TROYcd NF-kB luciferase reporter, 4 h; inhibition, % at 10 µM; hit rate 0.98% among 360,000; AID 1347056;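 active = compounds whose plate-normalised and pattern-corrected inhibition of the luciferase reporter signal at the single screening dose is 50% or more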
A number is an active result; i = inactive; nt = no result given. In the library only some 4% were active in any assay of this set; here they are far more common.

SMILES	CF NFkB block	Peg3 prom inh	KKLEB tox	TWEAK-Fn14 inh	HIF-2a block	TROY NFkB inh
COc1cccc(NC(=O)N2C3CCCC2CC(NC(=O)C2CC2)C3)c1 (configuration not stated)	i	i	i	i	i	i
CC(=O)C[C@@H](O)CC(=O)[C@@H]1OC(=O)[C@H](C)C/C=C\Cc2ccccc21	i	i	i	i	i	i
Cc1ccc(S(=O)(=O)N(C)C[C@@H]2OCc3cnnn3CCCC(=O)N([C@H](C)CO)C[C@H]2C)cc1	i	i	i	i	i	i
COCCn1c(COc2ccc(C)cc2)nc2ccccc21	i	i	i	65	i	nt
CC1(C(=O)Nc2ccc(F)c(Cl)c2)Cc2c(-c3ccc(C(N)=O)cc3)ccnc2O1 (configuration not stated)	i	i	i	i	i	i
O=C(CSc1nc2ccccc2o1)Nc1cc(C(F)(F)F)ccc1N1CCOCC1	i	i	i	i	i	i
COc1ccccc1C1CC(c2cccs2)=Nc2ccccc2S1 (configuration not stated)	i	i	i	i	i	i
CC12CC(NC(=O)N1c1cccc(C(=O)N3CCCCC3)c1)c1ccccc1O2 (configuration not stated)	i	i	i	i	i	i
OCCCNc1ncnc2sc3c(c12)CCN(Cc1ccccc1)C3	i	i	i	69	i	i
N/C(=N\OC(=O)c1cccc([N+](=O)[O-])c1)c1ccccn1	i	i	i	i	i	i
N#CCCN(C(=O)Nc1ccccc1)C1CCCCC1	i	i	i	i	i	i
O=C(Cc1cccc(NC(=O)C2CCCN(C(=O)CCc3ccccc3)C2)c1)Nc1cccc(C(=O)N2CCCCC2)c1 (configuration not stated)	i	i	i	i	i	i
COc1ccc(-c2cc3cc4c(cc3cn2)OCO4)cc1	i	i	i	54	i	i
O=C1Cc2cc(S(=O)(=O)N3CCN(c4cccc(Cl)c4)CC3)ccc2N1	i	i	i	i	i	i
CCOC(=O)c1c(-c2ccccc2)oc2ccc(O)c(CN3CCN(C)CC3)c12	i	53.7	i	i	i	i
N#Cc1ccc(Cl)cc1NC(=O)CNCc1cccs1	i	i	i	i	i	i
CC(=O)OCC(=O)C1(O)CCC2C3CC(C)C4=CC(=O)C=CC4(C)C3=CCC21C (configuration not stated)	i	i	i	i	i	i
CC(C)N1C(=O)c2ccccc2NC(=O)C1C(=O)NCc1ccccc1 (configuration not stated)	nt	nt	nt	nt	i	nt
CN1/C(=C/C=N/NC(=O)c2ccc([N+](=O)[O-])cc2)C(C)(C)c2ccccc21	i	i	i	i	i	i
COc1ccc2[nH]c(=O)c(CN(Cc3cccs3)S(=O)(=O)c3c(C)ccc4nsnc34)cc2c1	96.7	59.4	i	60.6	i	i
Cc1ccc(-c2cccc(C(=O)NCCc3ccccc3)n2)c2ccccc12	i	i	i	i	i	i
CC1CCCN(CCCNC(=O)c2cc3c(s2)-c2ccccc2OC3)C1 (configuration not stated)	i	75	i	i	i	i
CC(=O)OCC(=O)[C@@]1(OC(C)=O)[C@@H](C)C[C@H]2[C@@H]3C[C@H](F)C4=CC(=O)C=C[C@]4(C)[C@@]3(F)[C@@H](O)C[C@@]21C	77	i	i	i	i	i
CCN(CC)C1CCN(C(=O)c2cc(COc3ccc(F)cc3Cl)on2)C1 (configuration not stated)	i	i	i	i	i	i
CCCN(CC(=O)Nc1ccccc1Br)CC(=O)Nc1ccc(F)c(F)c1F	i	i	i	i	i	i
SMILES	CF NFkB block	Peg3 prom inh	KKLEB tox	TWEAK-Fn14 inh	HIF-2a block	TROY NFkB inh
Cc1cc(Cl)c(S(=O)(=O)N2CCN(c3ccccn3)CC2)cc1OCC(=O)NC1CCCCC1	i	i	i	62.7	i	53.2
Cc1cc(=O)n2c3c(c4c(cc13)c(CN(C)C)cc(=O)n4C)OC2	i	i	i	i	i	52
O=C(C1CCCCC1)N1C[C@@H](O)[C@H](n2cc(C3CC3)nn2)C[C@@H]1c1ccccc1	i	i	i	i	i	i
COc1cccc(-c2noc(-c3ccc4c(c3)OCO4)n2)c1	i	i	i	53	i	i
O=C(O)c1ccc(N=Nc2c(O)ccc3ncccc23)cc1	i	i	i	59	i	i
CCCNC(=O)NC(=O)COc1ccc(-c2ccc(C#N)cc2)cc1	i	i	i	i	i	i
